IL1B secr inh = qHTS for Inhibitors of Inflammasome Signaling: IL-1-beta AlphaLISA Primary Screen | 360,000 compounds, 4.7% hits | THP-1 LPS/ATP IL-1B secretion, AlphaLISA, 16 h; stronger effect = lower value | AID 743279, 2014 | activity change, % at 57.5 µM; in the data active means activity change below about -50%; inconclusive means mostly about -30% to -49%; further: on the % scale 0 is the no-effect control and ±100 the full control effect
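THP-1 cells pretreated 1 hr with compounds (up to 57.5 uM final), then stimulated with LPS (250 ng/mL final) plus ATP (1.25 mM final); secreted IL-1B measured by AlphaLISA after 16 hr, decreased signal indicating inhibition.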
TDP1 cell noCPT = qHTS for Inhibitors of human tyrosyl-DNA phosphodiesterase 1 (TDP1): qHTS in cells in absence of CPT | 420,000 compounds, 15% hits | AID 686978, 2013 | Potency, µM (titrated, usually from 46.2 µM), without a hit: at the top dose activity change, negative = growth inhibition, actives largely listed as inhibitors | DT40 Tdp1-/- hTDP1 cells, no CPT, ATP luminescence, 48 h; further: potency means the concentration at half of the fitted maximal effect; on the % scale 0 is the no-effect control and ±100 the full control effect; nearly all actives have a fitted effect of over 55% in size
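No-CPT arm: Tdp1-/-;hTDP1 DT40 cells (400/well) plus compounds, incubated ≥48 hr at 37 °C. Readout CellTiter-Glo luminescence.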
ClpP mod = qHTS Assay for Activators of ClpP | AID 651965, 2013 | Potency, µM (series often up to 57.5 µM), inactives show top-dose activity change, negative = active | ATP-dependent Clp protease proteolytic subunit (Bacillus subtilis (strain 168)), P80244 | 340,000 compounds, 1.9% hits | purified B. subtilis ClpP, FRET peptide cleavage, 20 min; active means well fitted falling curve with a large enough effect; inconclusive means small, poorly fitted or top-dose-only effect; inactive means no such curve, though single readings can be large or run the other way; further: potency means the concentration at half of the fitted maximal effect; the source files actives as falling curves though it sought activators and does not explain the sign; nearly all actives have a fitted effect of over 65% in size
Target sequence (P80244 whole entry, looked up): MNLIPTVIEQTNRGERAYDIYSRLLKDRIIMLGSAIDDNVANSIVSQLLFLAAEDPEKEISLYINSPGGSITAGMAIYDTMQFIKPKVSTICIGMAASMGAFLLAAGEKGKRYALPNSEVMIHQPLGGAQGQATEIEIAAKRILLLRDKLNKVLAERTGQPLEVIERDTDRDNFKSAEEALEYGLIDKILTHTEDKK
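ClpP 10 microg/mL final, pH 8 Tris/KCl buffer with BSA, glycerol, Tween-20; compound pinned in; FRET-FV substrate; RT 20 min; Ex320/Em430; ΔFRET vs ADEP 5.8 microM, DMSO, no enzyme.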
D3 antag = qHTS of D3 Dopamine Receptor Antagonist: qHTS; D3R cells, DiscoveRx beta-arrestin luminescence, antagonist mode; stronger effect = lower value; D(3) dopamine receptor (Homo sapiens), P35462; 360,000 compounds, 2.5% hits; max response, negative = inhibition, %; in the data active means max response below about -50%; inconclusive means no clear call, values can overlap the other calls; further: on the % scale 0 is the no-effect control and ±100 the full control effect
Target sequence (P35462 whole entry, looked up): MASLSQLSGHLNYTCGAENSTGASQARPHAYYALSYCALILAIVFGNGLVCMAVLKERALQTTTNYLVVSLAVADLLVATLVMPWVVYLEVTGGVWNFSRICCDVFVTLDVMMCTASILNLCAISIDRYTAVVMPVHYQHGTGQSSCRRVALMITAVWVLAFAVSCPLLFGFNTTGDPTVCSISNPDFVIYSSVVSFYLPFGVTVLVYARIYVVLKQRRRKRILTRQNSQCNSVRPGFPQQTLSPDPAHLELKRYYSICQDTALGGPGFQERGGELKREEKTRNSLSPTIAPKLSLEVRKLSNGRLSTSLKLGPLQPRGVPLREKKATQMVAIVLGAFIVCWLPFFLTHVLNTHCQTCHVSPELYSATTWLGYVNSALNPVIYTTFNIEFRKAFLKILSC
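Cells plated overnight at 1500 cells/well, then exposed to library compounds with dopamine controls for 90 minutes at 37 degrees C. DiscoveRx reagent added for 30–60 minutes at room temperature; luminescence read, quantitative HTS format.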
TDP1 cell CPT = qHTS for Inhibitors of human tyrosyl-DNA phosphodiesterase 1 (TDP1): qHTS in cells in presence of CPT; chicken DT40 Tdp1-/-;hTDP1 cells + 20 nM CPT, ATP luminescence, 48 h; Potency, µM (doses to about 46.2 µM), inactives show at the highest dose activity change, negative = growth inhibition, hits mostly inhibitors; 420,000 compounds, 12% hits; AID 686979, 2013; further: potency means the concentration at half of the fitted maximal effect; on the % scale 0 is the no-effect control and ±100 the full control effect; nearly all actives have a fitted effect of over 55% in size
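Cell growth measured by CellTiter-Glo luminescence after a minimum 48 h, 37 C compound exposure with 20 nM CPT in Tdp1-knockout DT40 cells stably expressing hTDP1, seeded 400/well; qHTS titration format.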
DRD3 agonist = qHTS of D3 Dopamine Receptor Agonist: qHTS. D3R DiscoveRx beta-arrestin cells, luminescence, 90 min. max activation, %. 410,000 compounds, 0.58% hits. AID 652048, 2013; in the data active means max activation above about 30%; further: 0% is about no effect
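Cells at 1500/well, incubated overnight, then treated with pinned compounds (dopamine as control) for 90 min at 37 degrees C. DiscoveRx reagent added for 30 - 60 minutes at room temperature; luminescence read.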
* = called active by the depositor; ? = inconclusive; nt = not tested or not shown; [ ] = remark or other dose. This is a sample that favours compounds with a hit; in the whole collection about 21% have one here. Unless noted, the call rests on the fitted dose curve; in most records, active means well fitted inhibition curve with a large enough effect; inconclusive means small, poorly fitted or top-dose-only effect; inactive means flat fitted curve, though single readings scatter.

SMILES | IL1B secr inh | TDP1 cell noCPT | ClpP mod | D3 antag | TDP1 cell CPT | DRD3 agonist
Cc1ccc(NC(=O)COC(=O)c2cc(=O)c3cc(F)ccc3o2)cc1 | 33 | 4% | nt | 5 | 11% | 1
Cc1ccoc1C(=O)Nc1cccc2ccccc12 | -10 | 21µM* | -4% | -11 | 9.2µM* | 4
O=C(CSc1nnc(-c2cccc(S(=O)(=O)N3CCCCC3)c2)o1)NCCC1=CCCCC1 | 11 | ? | -8% | 11 | ? | -6
CCCCN(C)CCCNC(=O)c1cc(-c2cccnc2)nc2ccccc12 | 5 | 9% | -13% | -11 | 3% | -8
COc1ccc(-c2noc(CN(C)CCC3CCCCO3)n2)cc1 (configuration not stated) | 7 | ? | nt | 10 | -7% | 35*
Cc1cccc(C)c1N(CC(=O)Nc1cc(Cl)ccc1Oc1ccccc1)S(C)(=O)=O | -12 | ? | 1% | -54* | ? | 0
CCOc1ccc2oc(C(=O)OCC(=O)N3CCCC(C)C3)c(C)c2c1 (configuration not stated) | 0 | ? | 28µM* | 19 | ? | 1
Fc1ccc(-c2nnc(CN3CCN(c4ccccn4)CC3)o2)cc1 | nt | -14% | -4% | nt | -4% | 80*
O=P(Cc1cc(Br)cc(Br)c1OCCO)(c1ccccc1)c1ccccc1 | nt | ? | nt | 6 | ? | 9
O=C(COc1ccccc1Cl)Nc1nc(-c2cccs2)cs1 | -21 | ? | -2% | -23 | -14% | -14
Cc1cccc(C)c1NC(=O)c1c(O)c2ccccc2[nH]c1=O | -6 | ? | -2% | 12 | 18µM* | -6
Cc1ccc(S(=O)(=O)N2CCN(CC(O)c3ccccc3)CC2)cc1C (configuration not stated) | -18 | -2% | 2% | -8 | -13% | -5
CCOc1ccc(OCCN2CCCCC2)cc1 | 0 | -15% | 1% | -18 | -26% | -8
O=C1CN(C(=O)Cn2ncc(Cl)c(Cl)c2=O)c2ccccc2N1 | -106* | 8.2µM* | nt | 18 | 7.3µM* | 7
COCCNC(=O)c1cccc2c1C(=O)c1ccc(N3CCOCC3)cc1S2(=O)=O | 18 | -25% | -1% | 6 | ? | 10
Cc1ccc2c(c1)C1(SC(C)C(=O)N1c1ccc(Cl)cc1)C(=O)N2 (configuration not stated) | 37 | 4.1µM* | 2% | -12 | 6.5µM* | 2
COc1ccc(-c2nc3ccccc3c(=O)n2NC(=S)N(C)C)cc1 | -9 | 12µM* | -1% | 6 | 12µM* | 5
COc1ccc(CNC(=O)COC(=O)c2[nH]c(C)c(C(C)=O)c2C)cc1OC | 25 | -15% | -1% | 26 | -2% | -2
CCN(CC)S(=O)(=O)c1ccc(C(=O)NCC(c2cccs2)N2CCOCC2)cc1 (configuration not stated) | -1 | -15% | -1% | -30 | ? | -11
O=c1[nH]c(C2CCCN(S(=O)(=O)c3ccccc3F)C2)nc2c1nnn2Cc1ccccc1Cl (configuration not stated) | 15 | ? | nt | 11 | ? | 6
CCCCNC(=S)N/N=C/c1sccc1C | -8 | 1.5µM* | 1% | 3 | 0.92µM* | -13
C=CCn1cc(C(=O)N2CCc3ccccc3C2)c(=O)c2cc(S(=O)(=O)N(CC)CC)ccc21 | -25 | 18µM* | 0% | -8 | ? | -9
CCOC(=O)c1c(NC(=O)COc2cccc(C)c2C)sc(C(C)=O)c1C | nt | -6% | 1% | nt | 4% | 9
NC(=S)NNC(=O)Nc1ccc(Cl)c(Cl)c1 | -5 | -26% | 22µM* | -3 | ? | -1
CN1CCN(CCCNC(=O)c2ccc3nc(Cc4ccccc4)oc3c2)CC1 | nt | 2% | -4% | nt | 5% | 7
SMILES | IL1B secr inh | TDP1 cell noCPT | ClpP mod | D3 antag | TDP1 cell CPT | DRD3 agonist
CC1=C(C(=O)OCC(C)C)C(c2ccsc2)C2=C(CCCC2=O)N1 (configuration not stated) | -4 | ? | -16% | -1 | ? | 6
O=C(NCc1nnc(SCc2ccc(C(F)(F)F)cc2)n1-c1ccccc1)C12CC3CC(CC(C3)C1)C2 | -30 | 13µM* | 0% | 0 | ? | 0
COc1cccc(CNc2nccn(-c3cc(C)cc(C)c3)c2=O)c1 | nt | ? | -18% | nt | ? | 5
CC(C)(C)C(=O)N1CCN(c2ccc([N+](=O)[O-])cc2-n2cccc2)CC1 | -5 | 21µM* | nt | -13 | ? | 7
O=C(Nc1ccccc1)N1CCCC2(CCN(C(=O)c3ccco3)CC2)C1 | nt | 0% | nt | nt | 7% | nt
CCOC(=O)[C@]12CCC=C1N(Cc1ccc3c(c1)OCO3)C(=O)[C@H](CC(=O)NCc1ccccc1)C2 | 0 | ? | -14% | -17 | ? | -13
CC1(C)CCC[C@@]2(C)C1CC[C@@](C)(O)[C@@H]2CC[C@@](C)(O)C1CO1 (some centres not stated) | nt | -5%[9.04 µM] | nt | nt | ? | nt
CC1Cc2ccccc2N1C(=O)C1CCN(S(=O)(=O)c2cccs2)CC1 (configuration not stated) | -67* | -11% | 1% | 13 | ? | 16
CC1(C(=O)Nc2ccc(Cl)c(C(F)(F)F)c2)Cc2c(-c3cccc(C(N)=O)c3)ccnc2O1 (configuration not stated) | 0 | 6.5µM* | -8% | -15 | 10µM* | 0
COc1ccc(N2CCN(C(=O)CCNC(=O)c3ccc(C(C)(C)C)cc3)CC2)cc1 | 13 | ? | -1% | -3 | 18µM* | -6
C[C@]12CCC(=O)C=C1CCC1C3CC[C@](O)(C(=O)CO)[C@@]3(C)CC3OC312 (some centres not stated) | nt | -2%[9.04 µM] | nt | nt | -11%[9.04 µM] | nt
CCc1ccc(NC(=O)N2CCOc3ccc(Cl)cc32)cc1 | nt | 13µM* | 0% | nt | -19% | -11
O=c1c2oc3ccccc3c2n(Cc2ccccc2Cl)c(=O)n1Cc1ccco1 | nt | 22% | -7% | nt | 16% | -9

Bioassay records from PubChem.
